Bioassay records from PubChem BioAssay.
KB-3-1 tox: KB-3-1 parental cell cytotoxicity; KB-3-1 viability, CellTiter-Glo ATP luminescence, 72 h; Potency, µM (top dose mostly 46.1 µM), actives largely listed as cytotoxic; 400,000 compounds, 1.4% hits; AID 1347075; further: on the % scale 0 is the no-effect control and ±100 the full control effect; nearly all actives have a fitted effect of over 60% in size
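Viability of parental KB-3-1 cells, measured by CellTiter-Glo luminescence, followed a 72 h incubation at 37 °C with pinned compounds in phenol-red-free DMEM containing 10% FBS.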
SW480 rerep: induces DNA re-replication in SW480 colon adenocarcinoma cells | SW480 DNA re-replication, Hoechst DNA content imaging, 48 h | 340,000 compounds, 1.8% hits | Potency, µM (series often up to 46.1 µM), without a hit: at the highest dose re-replication activation, hits mostly activators | AID 624297; further: % of control where 0% means no effect; nearly all actives have a fitted effect of over 55% in size
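Treated cells incubate 48 hr (37 C, 5% CO2), are stained 40 min with Hoechst, and nuclear fluorescence is enumerated; a rise in nuclei with high DNA signal marks re-replication.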
KB-V1 cytotox: kills drug-selected multidrug resistant KB-V1 cells | KB-V1 MDR cells viability, CellTiter-Glo, 72 h | Potency, µM (series often up to 46.1 µM), most hits filed as cytotoxic | 400,000 compounds, 3.4% hits | AID 1347076; further: on the % scale 0 is the no-effect control and ±100 the full control effect; nearly all actives have a fitted effect of over 60% in size
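Cytotoxicity via CellTiter-Glo luminescence after 72 h compound exposure at 37 degrees C. Cells: drug-selected KB-V1 line, DMEM phenol-red free plus 10% FBS. Compounds tested at multiple concentrations; normalized data fitted to concentration-effect curves.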
RGS4 inhibitor: human RGS4 inhibition. P49798. Transcreener GDP fluorescence polarization, RGS4-accelerated GTP hydrolysis. Potency, µM (series often up to 114 µM), without a hit: top-dose activity change, negative = inhibition, most hits filed as inhibitors. 390,000 compounds, 0.039% hits. AID 504845; further: on the % scale 0 is the no-effect control and ±100 the full control effect; nearly all actives have a fitted effect of over 75% in size
Target sequence (P49798 whole entry, looked up): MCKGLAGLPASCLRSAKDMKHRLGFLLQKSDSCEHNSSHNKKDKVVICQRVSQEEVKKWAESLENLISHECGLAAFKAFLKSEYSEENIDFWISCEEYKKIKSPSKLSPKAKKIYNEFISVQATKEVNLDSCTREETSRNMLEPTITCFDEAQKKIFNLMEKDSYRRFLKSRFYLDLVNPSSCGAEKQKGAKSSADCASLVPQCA
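MLSMR compounds (23 nl, pin-transferred) preincubated 10 min at room temperature with a 500nM (2x) first reagent, then RGS4 at 900nM (2x) plus Transcreener GDP mix added; fluorescence polarization (620/688 nm) read before and after 90 min at 30 °C.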
MCF10A rereplic: induces DNA re-replication in MCF 10a normal breast cells; MCF 10A DNA re-replication, Hoechst nuclear intensity, 48 h; Potency, µM (doses to about 46.1 µM), without a hit: top-dose activity, positive = re-replication, actives largely listed as activators; 350,000 compounds, 2.9% hits; AID 624296; further: % of control where 0% means no effect; nearly all actives have a fitted effect of over 50% in size
PTAP TSG101 blk: blocks PTAP/TSG101 interaction to inhibit HIV-1 budding; Potency, µM (highest dose often 115 µM), for the others: at the highest dose activity change, negative = inhibition, most hits filed as inhibitors; Fluorescence polarization, FITC-PTAP peptide / Tsg101 binding; 340,000 tested, under 10 active; AID 493005; Q99816; active means well fitted inhibition curve with a large enough effect in the main read-out, with a control signal flat, not every such curve was filed as active; inconclusive means small, poorly fitted or top-dose-only effect, or effect the other way, or a change in a side signal; inactive means no such curve, though single readings can be large or run the other way; further: % of control where 0% means no effect
Target sequence (Q99816 whole entry, looked up): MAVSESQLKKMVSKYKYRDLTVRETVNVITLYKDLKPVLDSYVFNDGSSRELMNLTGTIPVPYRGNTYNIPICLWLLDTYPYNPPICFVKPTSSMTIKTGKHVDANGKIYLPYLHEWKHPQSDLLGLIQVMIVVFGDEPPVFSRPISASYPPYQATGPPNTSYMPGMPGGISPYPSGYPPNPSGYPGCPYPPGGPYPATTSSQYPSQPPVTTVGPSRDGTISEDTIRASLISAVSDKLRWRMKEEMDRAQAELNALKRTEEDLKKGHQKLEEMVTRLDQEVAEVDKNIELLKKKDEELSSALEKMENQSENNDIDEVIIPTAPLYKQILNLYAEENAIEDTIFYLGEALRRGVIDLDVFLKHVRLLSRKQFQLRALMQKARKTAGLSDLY
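Fluorescence anisotropy tracks displacement of a FITC-tagged PTAP peptide (50 nM) from the Tsg101 binding domain (10 uM), following a 20 min room-temperature incubation at pH 7.5.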
* marks the source's active call; other numbers are inactive results; i = inactive; ? = inconclusive; / = not tested or not shown; ! = not active in a repeat; [ ] = another dose, or the depositor's remark. Only some compounds are listed: those with a hit (about 6.6% of all), similar ones and a draw of the others. Unless noted, the call rests on the fitted dose curve; in most records, active means well fitted curve in the direction sought with a large enough effect; inconclusive means small, poorly fitted or top-dose-only effect, or another doubt; inactive means no such curve, though single readings can be large; an effect the other way counts as inactive or inconclusive. Potency means the concentration at half of the fitted maximal effect.

SMILES	KB-3-1 tox	SW480 rerep	KB-V1 cytotox	RGS4 inhibitor	MCF10A rereplic	PTAP TSG101 blk
O=S(=O)(c1ccccc1Br)N1CCN(c2nc(-c3ccccc3)nc3ccccc23)CC1	i	/	i	-3.7%	/	/
CN1CCN(c2ccc(S(=O)(=O)N3CCCCC3)cc2NC(=O)c2cccc([N+](=O)[O-])c2)CC1	i	-5.8%	i	4.5%	4.4%	-1.6%
COc1ccccc1NS(=O)(=O)c1cc(C(=O)N2CC(C)CC(C)C2)ccc1C (centres undefined)	i	3.0%	2.31µM*	-38.7%	-1.8%	0.1%
CC(=O)c1ccc(N2CCN(c3ncnc4c3nc3n4CCCC3)CC2)cc1	/	/	/	12.6%	/	/
CCCCn1c(-c2csc3c2CCCC3)n[nH]c1=S	i	0.5%	20.6µM*	-47.0%	20.4%	-4.9%
CN(C)CCCN(C(=O)c1ccc2c(c1)CCCC2)c1nc2ccc(F)cc2s1	i	?	4.11µM*	9.5%	?	0.0%
CCC(Oc1ccc(F)cc1)C(=O)Nc1nc(-c2ccc(F)cc2)ns1 (centres undefined)	/	/	/	10.1%	/	/
O=C1N/C(=N\N=C\c2cccnc2)SC1Cc1ccc(SC(F)F)cc1 (centres undefined)	?	24.6%	4.11µM*	-4.4%	?	-2.2%
COc1ccccc1NC(=O)CSc1nnc(NC(=O)Nc2ccc(C)cc2)s1	/	/	/	-8.6%	/	/
COc1ccc(CCNC(=O)c2cc3c(=O)n(C)c4cc(Cl)ccc4c3s2)cc1OC	i	/	i	-11.9%	/	/
CC(C)C(=O)Nc1nc2c(ncn2[C@H]2CC(O)[C@@H](CO)O2)c(=O)[nH]1 (some centres undefined)	?	/	i	2.4%	/	/
COc1ccc(NC(=O)c2sc3nc4c(cc3c2N)CN(C(C)C)CC4)c(OC)c1	i	/	i	-6.8%	/	/
O=C(c1cc2ccccc2[nH]1)c1cc2cc(O)ccc2[nH]1	i	/	i	/	/	/
COc1cccc(-c2cc(C(=O)Nc3nc4ccccc4s3)c3ccccc3n2)c1	i	4.5%	20.6µM*	-28.5%	1.1%	-3.2%
Cc1cc(CN(C)Cc2cn(C)nc2-c2ccc(Oc3ccccc3)cc2)on1	i	0.5%	9.2µM*	1.1%	3.8%	-3.2%
CCc1ccc(NS(=O)(=O)c2ccc3[nH]cc(C(=O)NCc4ccc(C)cc4)c(=O)c3c2)cc1	i	/	i	3.4%	/	/
CCOc1ccc(NC(=O)CSc2nnc3c(n2)[nH]c2ccc(S(=O)(=O)N(C)C)cc23)cc1	/	/	/	-53.3%	/	/
CC(C)C[C@@H](/C=C/S(C)(=O)=O)NC(=O)[C@H](CC(C)C)NC(=O)[C@H](CC(C)C)NC(=O)OCc1ccccc1	/	/	/	i	/	/
CCCCCCCCCCCCCCCC(=O)OC(CC(=O)O)C[N+](C)(C)C (centres undefined)	3.66µM*	0.581µM*	i	18.9µM*!	-1.2%	0.4%
CCCCN(C)C(=O)C1CCCN(c2ncnc3onc(-c4ccc(F)cc4)c23)C1 (centres undefined)	i	/	i	-7.6%	/	/
Fc1ccc(CNC(=S)Nc2cccc(C(F)(F)F)c2)cc1	?	0.1%	20.6µM*	5.3%	23.2%	-2.6%
Cc1ccc(OCCCn2cc(C#N)c3ccccc32)cc1	?	?	16.4µM*	-3.8%	-4.8%	-1.5%
O=C(C[n+]1cccc(Br)c1)c1ccc(F)cc1	i	/	i	/	/	/
CC(=O)OCC(NC(=O)C1CCCN1C(=O)OC(C)(C)C)C1OC(n2cc(F)c(=O)[nH]c2=O)C(OC(C)=O)C1OC(C)=O (centres undefined)	/	/	/	19.7%	/	/
CC#CC[N+](C)(C)CC(=O)c1ccccc1	i	-14.2%	i	-14.6%[11.4 µM]	-3.9%	-2.1%
SMILES	KB-3-1 tox	SW480 rerep	KB-V1 cytotox	RGS4 inhibitor	MCF10A rereplic	PTAP TSG101 blk
COc1ccc(CCNC2CC(=O)N(CCc3ccc(OC)c(OC)c3)C2=O)cc1OC (centres undefined)	i	-5.0%	18.4µM*	-18.2%	-2.1%	1.2%
COCc1nnc(NC(=O)C2CC(=O)N(c3ccc(C)c(Cl)c3)C2)s1 (centres undefined)	i	?	i	-22.0%	2.5%	0.1%
C[C@H](NC(=O)c1nc[nH]c1C(=O)NCc1ccc(CNC(=O)OC(C)(C)C)cc1)c1ccccc1	?	4.3%	?	-5.5%	14.6µM*	/
COc1cc(CN(C(=O)c2ccc(C)cc2)c2ccccn2)cc(OC)c1OC	?	/	i	-9.2%	/	/
CSc1ncccc1C(=O)OCC(=O)c1ccc(S(=O)(=O)N2CCCCC2)cc1	i	-3.5%	23.1µM*	27.1%	3.9%	-0.9%
Cc1cc(-n2c(C)cc(C(=O)CCl)c2C)no1	?	?	?	-9.4%	3.26µM*	-1.2%
COc1cccc(C(=O)NNC(=O)C(=O)Nc2cccc(Cl)c2C)c1	i	23.1µM*	i	11.6%	7.7%	-1.6%
CCOC(=O)c1c(C)[nH]c(C(=O)OCC(=O)NC(C)C)c1C	i	-5.9%	23.1µM*	8.1%	0.0%	-3.7%
C/C=C1\COC(C(=O)NCc2ccccn2)(C(F)(F)F)C=C1C=C(C)C (centres undefined)	/	/	/	-32.0%	/	/
Cc1nn(CC(=O)NC2CCCCC2)c(=O)c2cc3cc(F)ccc3n12	i	/	?	27.9%	/	/
Cc1c(C(=O)N(Cc2ccccc2F)C2CCS(=O)(=O)C2)oc2ccc(F)cc12 (centres undefined)	i	/	i	6.9%	/	/
CC(C)CN(C(=O)COC(=O)c1ccc([N+](=O)[O-])s1)c1c(N)n(Cc2ccccc2)c(=O)[nH]c1=O	20.6µM*	?	i	26.1%	1.0%	0.0%
Cc1nc(C(=O)Nc2ccc(Cl)cc2)nn1-c1ccc([N+](=O)[O-])cc1	i	-4.7%	i	13.4%	-182.3%[0.0737 µM]	-4.9%
CCOc1ccc(/C=C/[N+](=O)[O-])c2ccccc12	?	6.51µM*	18.4µM*	?	2.31µM*	-8.2%
O=C(CN1CCC(n2nnc3ccccc32)CC1)NCc1cccs1	i	1.5%	23.1µM*	1.3%	9.8%	-5.6%
COc1ccc(-n2c(C)cc(C(=O)COC(=O)c3ccc(O)cc3O)c2C)cc1	?	-2.6%	?	-12.8%	?	-4.6%
O=C(Cc1ccccc1)Nc1c(C(=O)Nc2ccccc2F)oc2ccccc12	i	/	i	-9.2%	/	/
CN(Cc1ccccc1)S(=O)(=O)c1ccc(-c2cnc(C3CC3)o2)cc1	i	/	i	30.9%	/	/
CCCCNC(=O)CCn1c(=O)c2ccccc2n(Cc2ccc(Cl)cc2)c1=O	i	?	14.6µM*	21.1%	-7.4%	-0.8%
COc1cc(SC)ccc1C(=O)Nc1ccccn1	i	0.4%	i	2.3%	7.5%	-4.1%
